Compound activity: PubChem, National Center for Advancing Translational Sciences (NCATS)
An excerpt weighted towards active compounds, which were near 12% of everything screened.
AmpC inh detg = AmpC beta-lactamase inhibition with detergent present. P00811. AmpC hydrolysis of nitrocefin, absorbance 480 nm, 0.01% Triton. Potency, µM (highest dose often 114 µM), without a hit: at the highest dose activity change, negative = inhibition, most hits filed as inhibitors. 370,000 compounds, 0.041% hits. AID 485294;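 also: 0% = no-compound wells and -100% = no-enzyme wells; nearly all actives have a fitted effect of over 25% in size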
Target sequence (P00811 whole entry, looked up): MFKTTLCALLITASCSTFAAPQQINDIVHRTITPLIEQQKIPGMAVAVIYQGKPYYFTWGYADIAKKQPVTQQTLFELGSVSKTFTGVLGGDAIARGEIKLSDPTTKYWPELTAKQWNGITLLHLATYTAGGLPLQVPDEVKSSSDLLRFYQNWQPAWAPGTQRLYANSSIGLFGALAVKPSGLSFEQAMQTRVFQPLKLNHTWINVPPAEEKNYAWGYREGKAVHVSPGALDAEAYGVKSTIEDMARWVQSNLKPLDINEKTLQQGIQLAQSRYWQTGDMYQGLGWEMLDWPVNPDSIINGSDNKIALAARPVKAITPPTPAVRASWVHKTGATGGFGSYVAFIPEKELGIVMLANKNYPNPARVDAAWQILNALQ
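20 mM phosphate pH 7.0 + 0.01% (detergent screen) or 0.0001% Triton X-100; 5.3 nM AmpC reagent; cpd preinc 15 min RT; nitrocefin (800 uM stock) to start; A480 q20 s × 4 min; Activity was normalised to no-enzyme and no-compound control wells.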
Pf growth 96h = P. falciparum growth inhibition at 96 hour, primary screen for plastid delayed-death inhibitors. P. falciparum luciferase reporter growth, 96 h. Potency, µM (top dose mostly 28.7 µM), for the others: at the highest dose activity change, negative = inhibition, most hits filed as inhibitors. 320,000 compounds, 6.9% hits; also: % is scaled to controls: 0 for no effect and ±100 for the full control effect
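Two-generation exposure (96 h) targets delayed-death phenotype. Reporter parasites carrying integrated firefly luciferase, in red cells at 2% hematocrit and 0.05% parasitemia final, kept at 37 C, 5% CO2; luminescence loss indicates inhibition.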
SARS PLP yeast = blocks SARS-CoV papain-like protease in a yeast assay; S. cerevisiae expressing SARS-CoV PLpro, growth rescue; Potency, µM (highest dose often 32.9 µM), for the others: at the top dose activity, positive = growth rescue, most hits filed as activators; 330,000 compounds, 0.19% hits; calls by dose curve; also: 0% is about no effect; nearly all actives have a fitted effect of over 55% in size
AmpC no deterg = AmpC beta-lactamase inhibition without detergent; P00811; AmpC nitrocefin hydrolysis, absorbance 480 nm, 0.0001% Triton; Potency, µM (titrated, usually from 57.1 µM), for inactives: at the top dose activity change, negative = inhibition, most hits filed as inhibitors; 330,000 compounds, 0.52% hits; AID 485341;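 also: plate controls were no compound for no effect and no enzyme for full effect; nearly all actives have a fitted effect of over 20% in size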
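AmpC (5.3 nM in the dispensed reagent) in 20 mM phosphate pH 7.0 with 0.01% (detergent screen) or 0.0001% Triton X-100 was preincubated with compounds for 15 min at room temperature. Nitrocefin was then added from an 800 uM solution, and hydrolysis was followed at 480 nm.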
Pf growth 48h = P. falciparum growth inhibition at 48 hours (one generation); 310,000 compounds, 5.9% hits; P. falciparum luciferase growth in erythrocytes, 48 h; Potency, µM (highest dose often 28.7 µM), for the others: top-dose activity change, negative = inhibition, actives largely listed as inhibitors; also: % is scaled to controls: 0 for no effect and ±100 for the full control effect
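Luciferase-expressing P. falciparum in infected erythrocytes (2% hematocrit, 0.1% parasitemia final) in RPMI 1640/0.5% Albumax were exposed to compound for 48 hours at 37 C, 5% CO2; growth read as luminescence.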
Sm TGR block = S. mansoni TGR enzyme inhibition; purified TGR, DTNB reduction, TNB absorbance 405 nm; 360,000 compounds, 3% hits; AID 485364; Q962Y6; Potency, µM (top dose mostly 114 µM), for inactives: top-dose activity change, negative = inhibition, usual class: inhibitors; also: % is scaled to controls: 0 for no effect and ±100 for the full control effect; nearly all actives have a fitted effect of over 60% in size
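TGR 20 nM + NADPH 100 uM (dispensed conc.), cpd preinc 15 min RT; start with NADPH (500 uM addition) then DTNB (15 mM addition). Kinetic TNB absorbance, 405 nm filter. Four-parameter Hill fit across titration.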
* marks the source's active call; other numbers are inactive results; ? = inconclusive; · = no result given; [ ] = another dose, or the depositor's remark. Unless noted, calls follow the shape of the dose curve; as a rule, active = well fitted curve in the direction sought with a large enough effect; inconclusive = small, poorly fitted or top-dose-only effect, or another doubt; inactive = no such curve, though single readings can be large; an effect the other way counts as inactive or inconclusive. Potency is read from the fitted curve at half-maximal effect.

SMILES | AmpC inh detg | Pf growth 96h | SARS PLP yeast | AmpC no deterg | Pf growth 48h | Sm TGR block
Cc1cccc(/C=C2/C(=O)/C(=C/c3ccccc3C)C3CCC2N3C)c1 (configuration not stated) | 3% | ? | 2% | -15% | ? | 6%
CCCCOc1ccc(N(CC(=O)NC2CCCCC2)C(=O)CCC(=O)Nc2ccccn2)cc1 | -3% | ? | · | -15% | 12µM* | -5%
CC(C)Oc1ccc(CN=C(N)N=C(N)N)cc1Cl | -14% | ? | 9% | -38% | 12µM* | -14%
CCOc1ccccc1CNCCNCC(C)O (configuration not stated) | 2% | 9.3µM* | 0% | -29% | -23% | 10%
CCCCN1C2=NCCCN2c2ccccc21 | -2% | 10µM* | 0% | -14% | ? | -2%
S=C(Nc1ccccc1)Nc1cc(Cl)ccc1Oc1ccccc1 | ? | 11% | -14% | -23% | -12% | 0%
O=C(O)c1cc[c]([Hg][Cl])cc1 | ? | 5.2µM* | 0% | -3% | 5.9µM* | ?
O=Cc1ccc2noc(-c3ccc(Cl)cc3)c2c1 | 2% | · | -3% | -21% | 20% | 50µM*
CCCc1ccc(OCC(=O)Nc2cc(S(=O)(=O)CC)ccc2O)cc1 | 1% | 12µM* | 0% | -30% | 17% | 7%
Cc1nc2ccccn2c1C(=O)N/N=C/c1ccc(CNC(=O)C(=O)Nc2ccccc2)o1 | ? | 47% | 5% | 2% | 23% | -18%
Cc1cc(C)c(S(C)(=O)=O)c(N(C)N)n1 | ? | 18% | 0% | -11% | 237% | 8%
CCCN(CC1CC1)S(=O)(=O)c1ccc(S(N)(=O)=O)cc1 | ? | 15% | 2% | 0.5µM* | 0% | -3%
Cc1cc(OCC(=O)OCC(=O)NCc2cccs2)ccc1Cl | · | · | -2% | -9% | · | ·
COc1ccc2c(c1)CCC/C2=N\Nc1nc(C(=O)NN)cs1 | 11% | ? | -1% | -12% | 10µM* | -3%
CCc1ccc(NC(=O)CC2C(=O)N(c3ccc(Cl)cc3)C(=O)N2Cc2cccs2)cc1 (configuration not stated) | 11% | · | · | · | · | 5%
COc1ccc(C2=NN(C(=O)COC(=O)c3ccc(NC(=O)CC#N)cc3)C(c3ccco3)C2)cc1 (configuration not stated) | ? | ? | -6% | -38% | 12µM* | 1%
Cc1c(C(=O)N2CCN(C)CC2)oc2c1C(=O)CC(C)(C)C2 | -10% | ? | -1% | -10% | 14% | 0%
Cc1nn(-c2ccccc2)c(C)c1/C=N\N1CCN(c2ccc(Cl)cc2)CC1 | -13% | ? | 1% | 1% | 13µM* | 2%
c1ccc(CSC2=NNC(c3ccccn3)S2)cc1 (configuration not stated) | 10% | ? | ? | -15% | 2.1µM* | -7%
COc1cc(CN(C)c2ncnc3sccc23)ccc1OC(F)F | 2% | 13µM* | 0% | -7% | ? | -4%
Cc1ccc(C)c(S(=O)(=O)N2CCN(C(=O)c3ccc(N4CCCC4)c([N+](=O)[O-])c3)CC2)c1 | ? | ? | -6% | 43% | ? | -10%
COc1ccc(-c2cc(=O)oc3c(C)c(OCC(=O)NCC4CCC(C(=O)O)CC4)ccc23)cc1 (configuration not stated) | -8% | 13µM* | 1% | -24% | -34% | -3%
Cc1ccc(NC(=O)/C=C\C(=O)N(c2ccc(C(C)C)cc2)C(C(=O)NCc2ccco2)c2ccc(Cl)cc2)cc1 (configuration not stated) | -2% | · | · | · | · | ?
O=C(CSc1nnc(CNC(=O)c2c(F)cccc2Cl)o1)Nc1ccccc1F | 15% | · | · | · | · | 1%
O=C(NCCc1ccccc1)C1(S(=O)(=O)c2ccc(Cl)cc2)CC1 | 0% | 0% | 2% | 4% | 18% | 6%
SMILES | AmpC inh detg | Pf growth 96h | SARS PLP yeast | AmpC no deterg | Pf growth 48h | Sm TGR block
CCOc1ccccc1-n1c(SCC(=O)N2CCOCC2)nc2ccccc2c1=O | 1% | 8% | -2% | 0% | -17% | -9%
COC(=O)CNC(=O)C1Cc2ccccc2CN1S(=O)(=O)c1ccc(F)cc1 (configuration not stated) | -5% | -7% | 3% | 7% | -11%[0.00184 µM] | 1%
Cc1cc(C)c2oc(C(=O)Nc3c(C(=O)c4ccccc4)oc4ccccc34)cc(=O)c2c1 | 16% | · | · | · | · | 2%
COC(=O)c1cc(OC)c(OC)cc1NC(=O)c1csc(C)c1 | 0% | ? | ? | -22% | 10µM* | -3%
Nc1c2c3c(sc2nc(=O)n1N)CCCC3 | 0% | 6.6µM* | 0% | -2% | 8% | -4%
O=C(NCCc1c[nH]c2ccccc12)OCCSS(=O)(=O)O | 0% | 12µM* | 2% | -23% | 7% | -6%[57.1 µM]
COc1ccc(C2C(C#N)=C(N)N(c3cccnc3)C3=C2C(=O)CC(C)(C)C3)cc1OC (configuration not stated) | ? | ? | 6% | 9% | -25% | 45µM*
O=C(CN1C(=O)c2ccccc2S1(=O)=O)N1CCN(c2ccccc2F)CC1 | -9% | 5.9µM* | 5% | 3% | 72% | -3%
Cc1ccc(N2C=Nc3ccc(C)c4nc(C)cc2c34)cc1 | -13% | 64% | 2% | 0% | 9.3µM* | -11%
O=C(NC1CC1)C1CCN(S(=O)(=O)c2cc([N+](=O)[O-])ccc2Cl)CC1 | 6% | ? | 2% | -31% | ? | ?
Cc1ccc(-n2nc3c(N4CCC(C(=O)NC5CCC(C)CC5)CC4)nnc(C)c3c2C)cc1 (configuration not stated) | ? | · | · | · | · | 0%
CCOc1ccc(-c2cn3c(n2)sc2cc(C(=O)NCCc4ccc(OC)c(OC)c4)ccc23)cc1 | 9% | · | · | · | · | -4%
CC(C)(C)OC(=O)NC(Cc1ccccc1)C(=O)N1CCC(C(=O)NCC(=O)Nc2ccc(F)cc2)CC1 (configuration not stated) | 1% | 12µM* | 0% | 141% | ? | -2%
O=C(Nc1cccc(Cl)c1)N1CCCCCC1 | 0% | ? | -3% | -21% | 31% | -4%
